PubChem BioAssay (Tox21)
Inconclusive results are not listed. Active and inactive are the calls of the source. Calls follow the shape of the dose curve; as a rule, active = well fitted curve in the direction sought with a large enough effect in the repeat runs; inconclusive = weak or mixed curves; inactive = no such curve, though single readings can be large; an effect the other way counts as inactive or inconclusive.

How the values were obtained:
[1] = qHTS RealTime-Glo MT Cell Viability Assay in HEK293 cells - 16 hour (AID 1224872); conditions: RealTime-Glo luminescence; series mostly up to 76.8 µM; also: nearly all actives have a fitted effect of over 50% in size; also: potency is read from the fitted curve at half-maximal effect; as to activity change, negative = cytotoxicity: top concentration of the series differs between compounds
Procedure, shortened: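 Assay medium contained NanoLuc luciferase plus cell-permeant prosubstrate, added with HEK293 cells at 600 cells/well. After 5 h at 37 C/5% CO2 compounds were added; plates stayed at 37 C for 40 h with serial luminescence reads.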

[2] = qHTS RealTime-Glo MT Cell Viability Assay in HepG2 cells - 8 hour (AID 1224873); conditions: RealTime-Glo luminescence; series mostly up to 76.8 µM; also: nearly all actives have a fitted effect of over 55% in size; also: potency is read from the fitted curve at half-maximal effect
Procedure, shortened: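 Real-time viability: cells seeded at 600 per well together with NanoLuc and cell-permeant prosubstrate, compounds added after 5 h incubation. Luminescence tracked at 0, 8, 16, 24, 32 and 40 h of exposure.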

[3] = qHTS RealTime-Glo MT Cell Viability Assay in HEK293 cells - 40 hour (AID 1224874); conditions: RealTime-Glo luminescence; max response: active compounds read low; also: nearly all actives have a fitted effect of over 50% in size; also: potency is read from the fitted curve at half-maximal effect
Procedure, shortened: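 Tox21 screen in HEK293 using RealTime-Glo MT chemistry, with cells and reagent co-dispensed. Luminescence proportional to viable cell number was captured at intervals during 40 h compound exposure at 37 C.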

[4] = A CellTox Green Cytotoxicity Assay to monitor cytotoxicity in HEK293 cells - 24 hour (AID 1224875); conditions: CellTox Green fluorescence; series mostly up to 76.8 µM; also: nearly all actives have a fitted effect of over 45% in size; also: potency is read from the fitted curve at half-maximal effect
Procedure, shortened: (§1)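 Seeding of HEK293 cells together with cytotoxicity dye preceded a 5 h incubation at 37 C/5% CO2. Test compounds in DMSO were then added and fluorescence monitored across 40 h.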

[5] = A CellTox Green Cytotoxicity Assay to monitor cytotoxicity in HepG2 cells - 16 hour (AID 1224876); conditions: CellTox Green fluorescence; series mostly up to 76.8 µM; also: nearly all actives have a fitted effect of over 45% in size; also: potency is read from the fitted curve at half-maximal effect
Procedure, shortened: (§2)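 Nonlytic assay: viable cells exclude the dye, so fluorescence scales with cell death. HepG2 at 600 cells/well, compounds added after 5 h, signal read across 40 h.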

[6] = qHTS RealTime-Glo MT Cell Viability Assay in HepG2 cells - 32 hour (AID 1224877); conditions: RealTime-Glo luminescence; series mostly up to 76.8 µM; also: nearly all actives have a fitted effect of over 55% in size; also: potency is read from the fitted curve at half-maximal effect
Procedure, shortened: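 qHTS, HepG2, 600 cells/well, RealTime-Glo (NanoLuc + prosubstrate) added with cells; 5 h preincubation; DMSO compound addition; 37 C; luminescence at 0/8/16/24/32/40 h.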

[7] = A CellTox Green Cytotoxicity Assay to monitor cytotoxicity in HepG2 cells - 24 hour (AID 1224878); conditions: CellTox Green fluorescence; series mostly up to 76.8 µM; also: nearly all actives have a fitted effect of over 45% in size; also: potency is read from the fitted curve at half-maximal effect
Procedure, shortened: as §2

[8] = A CellTox Green Cytotoxicity Assay to monitor cytotoxicity in HEK293 cells - 40 hour (AID 1224871); conditions: CellTox Green fluorescence; series mostly up to 76.8 µM; also: nearly all actives have a fitted effect of over 45% in size
Procedure, shortened: as §1

[9] = A CellTox Green Cytotoxicity Assay to monitor cytotoxicity in HepG2 cells - 40 hour (AID 1224879); conditions: CellTox Green fluorescence; series mostly up to 76.8 µM; also: nearly all actives have a fitted effect of over 40% in size; also: potency is read from the fitted curve at half-maximal effect
Procedure, shortened: as §2
% is scaled to controls: 0 for no effect and ±100 for the full control effect.

COc1cc(N)c(Cl)cc1C(=O)NC1CCN(CCCOc2ccc(F)cc2)CC1OC (stereo not drawn)
inactive: Potency [2] | Potency [4] | Potency [5] | Potency [6] | Potency [7]
active: Potency [1] 2.39 µM | Potency [3] 3.01 µM

CCC(=O)C1CC(C(C)C)CC=C1C (stereo not drawn)
inactive: Potency [8] | Potency [1] | Potency [2] | max response [3] 9.7% | Potency [4] | Potency [6] | Potency [7] | Potency [9]

Oc1cc2c(cc1O)[C@H]1c3ccc(O)c(O)c3OC[C@@]1(O)C2
inactive: max response [3] -26.5% | Potency [5] | Potency [7]
active: Potency [2] 39.4 µM | Potency [4] 49.6 µM | Potency [6] 55.6 µM

CC1(C)S[C@@H]2[C@H](NC(=O)C(c3ccccc3)S(=O)(=O)O)C(=O)N2[C@H]1C(=O)O (stereo partly drawn)
inactive: Potency [1] | Potency [2] | max response [3] 0.0341% | Potency [4] | Potency [5] | Potency [6] | Potency [7] | Potency [9]

CN1C[C@H](C(=O)N[C@]2(C)O[C@@]3(O)[C@@H]4CCCN4C(=O)[C@H](Cc4ccccc4)N3C2=O)C[C@@H]2c3cccc4[nH]cc(c34)C[C@H]21
active: Potency [1] 23.9 µM | Potency [3] 12 µM

CCCCCCCC/C=C\CCCCCCCCCCCC(=O)O
inactive: Potency [8] | Potency [1] | Potency [2] | Potency [4] | Potency [5] | Potency [6] | Potency [7] | Potency [9]

Oc1ccc(Cl)c2cccnc12
inactive: Potency [1] | Potency [2] | Potency [4] | Potency [5] | Potency [6] | Potency [7]

O=[N+]([O-])c1ccc(O/N=C/c2cc(Br)c(O)c(Br)c2)c([N+](=O)[O-])c1
active: Potency [1] 43.4 µM
inactive: Potency [8] | Potency [2] | Potency [4] | Potency [5] | Potency [7] | Potency [9]

NCCNCCO
inactive: Potency [8] | Potency [1] | Potency [2] | Potency [4] | Potency [5] | Potency [6] | Potency [7] | Potency [9]

Cc1cc(=O)c2c(O)c3c(O)cc(=O)c4c3c3c(cc(O)c1c23)C(C)(C)C=4O
active: Potency [4] 5.22 µM | Potency [5] 4.65 µM | Potency [7] 4.65 µM | Potency [9] 3.69 µM
inactive: activity change, negative = cytotoxicity [1] -25.2% [at 15.8 µM] | viability change, negative = cytotoxic [2] -10.2% [at 15.8 µM]

C=CC(=O)[O-].C=CC(=O)[O-].[Zn+2]
inactive: Potency [1] | Potency [2] | Potency [4] | Potency [5] | Potency [6] | Potency [7] | Potency [9]
